DT40 TDP1 CPT = growth inhibition of DT40 Tdp1-/-;hTDP1 cells with camptothecin (screen for TDP1 inhibitors) | Potency, µM (doses to about 46.2 µM), usual class: inhibitors | 420,000 tested, 12% active | chicken DT40 Tdp1-/-;hTDP1 cells + 20 nM CPT, ATP luminescence, 48 h; also: nearly all actives have a fitted effect of over 55% in size
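Chicken DT40 Tdp1-/- cells complemented with human TDP1, 400 cells/well, exposed to compounds plus 20 nM camptothecin for at least 48 h at 37 C; viability read as ATP content by CellTiter-Glo luminescence.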
IL1B secr inh = blocks inflammasome-driven IL-1 beta release | activity change, % at 57.5 µM | 360,000 tested, 4.7% active | THP-1 LPS/ATP IL-1B secretion, AlphaLISA, 16 h; hits give low values; in the data active = activity change below about -50%; inconclusive = mostly about -30% to -49%
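THP-1 cells pretreated 1 hr with compounds (up to 57.5 uM final), then stimulated with LPS (250 ng/mL final) plus ATP (1.25 mM final); secreted IL-1B measured by AlphaLISA after 16 hr, decreased signal indicating inhibition.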
ELG1 repair inh = blocks ELG1-dependent DNA repair in HEK293T cells | HEK293T ELG1-luciferase reporter, luminescence, 16 h; DNA damage induced by 5-fluorouridine | Potency, µM (highest dose often 46.1 µM), usual class: inhibitors | AID 504467 | 330,000 tested, 2.3% active; also: nearly all actives have a fitted effect of over 55% in size
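In this reporter screen, reduction of luminescence relative to DMSO vehicle indicated activity. Compounds and 5-fluorouridine were added together to 2,000 cells per well, incubated for 16 hr at 37 °C, then developed with ONE-Glo.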
HT1080-NT tox = kills 2HG-producing HT-1080-NT fibrosarcoma cells; 360,000 tested, 1.6% active; Potency, µM (highest dose often 46.1 µM), usual class: cytotoxic; HT-1080-NT fibrosarcoma viability, CellTiter-Glo ATP luminescence, 48 h;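 also: NT is the 2HG producing partner of a matched IDH1 knockdown line; nearly all actives have a fitted effect of over 55% in size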
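Compounds were tested in concentration-response format on HT-1080-NT cells for 48 hours at 37 degrees C. Cell viability came from CellTiter-Glo luminescence; curves were classified by r2, response magnitude and activity.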
HT1080 IDH1KD tx = toxicity to HT-1080 IDH1 knockdown cells (counter line) | HT-1080 IDH1 knockdown viability, ATP luminescence, 48 h | Potency, µM (highest dose often 46.1 µM), usual class: cytotoxic | 360,000 tested, 2% active
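Using the IDH1-knockdown HT-1080 line run in the same batch and compound series as the NT line, viability after 48 h at 37 °C was determined by CellTiter-Glo luminescence and expressed as % activity.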
DT40 TDP1 no CPT = qHTS for Inhibitors of human tyrosyl-DNA phosphodiesterase 1 (TDP1): qHTS in cells in absence of CPT. DT40 Tdp1-/- hTDP1 cells, no CPT, ATP luminescence, 48 h. Potency, µM (highest dose often 46.2 µM), usual class: inhibitors. 420,000 tested, 15% active. AID 686978, 2013; also: nearly all actives have a fitted effect of over 55% in size
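Luminescent ATP content (CellTiter-Glo) served as the growth readout. Knockout chicken DT40 cells expressing human TDP1 were exposed to compounds without camptothecin for a minimum 48 hr at 37 °C.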
Hits are given with their value; i = inactive; ? = inconclusive; nt = no result shown; ! = a repeat was not active; [ ] = another dose, or the depositor's remark. Rows were chosen to be rich in hits. Some 19% of all compounds tested hit in one or more screens of this group. Unless noted, calls follow the shape of the dose curve; as a rule, active = well fitted curve in the direction sought with a large enough effect; inconclusive = small, poorly fitted or top-dose-only effect, or another doubt; inactive = no such curve, though single readings can be large; an effect the other way counts as inactive or inconclusive.

SMILES	DT40 TDP1 CPT	IL1B secr inh	ELG1 repair inh	HT1080-NT tox	HT1080 IDH1KD tx	DT40 TDP1 no CPT
O=C(CSc1nc2nn(-c3ccccc3)c(=O)c-2c2n1CCCCC2)c1ccc(O)c(O)c1	?	i	18µM	i	i	?
O=C(NCCCc1ccccc1)c1nn(-c2ccccc2F)nc1CO	?	nt	nt	nt	nt	20.6µM
O=C1N(c2ccccc2C(F)(F)F)O[C@@]1(c1ccccc1)C1CCCCC1	13µM	i	?	?	?	?
CN(C)P(=O)(Nc1cccc2ccccc12)Nc1cccc2ccccc12	8.2µM	i	?	i	i	9.2µM
O=C(NCCC1=CCCCC1)C(=O)NCC1OCCCN1S(=O)(=O)c1ccccc1 (centres undefined)	i	i	i	i	i	?
Cc1cc(C(C)(C)C)cc(C)c1Cn1c2[n+](c3ccc(C(F)(F)F)cc31)CCCCC2	2.1µM	-108	15µM	15µM	?	1.8µM
Nc1ccn([C@@H]2O[C@H](CNC(=O)[C@@H](Cc3cn(COCc4ccccc4)cn3)NC=O)[C@@H](O)[C@H]2O)c(=O)n1	i	i	nt	i	i	i
COc1ccc(C)c2sc(N(CCN(C)C)C(=O)c3ccc4ccccc4c3)nc12	18.4µM	-54.5	i	?	i	?
CCOC(=O)C1=CN(Cc2cccc(F)c2)S(=O)(=O)N(CC)C1c1ccc(Br)cc1F (centres undefined)	?	i	i	i	i	?
CC(NC(=O)COC(=O)/C(=C/c1cccs1)c1cccs1)c1ccccc1 (centres undefined)	?	i	?	i	i	18µM
CN1CCN(CCOc2ccc(Cc3ccccc3)cc2)CC1	?	i	i	i	?	4.6µM
CCc1nc(SCC(=O)c2ccccc2)c2c(=O)n(C)c(=O)n(C)c2n1	?	i	i	i	i	?
CCCc1nc2c(sc3nc4c(cc32)COC(C)(C)C4)c(=O)o1	i	i	i	i	i	i
COc1cc(C(=O)Oc2c(CN3CCOCC3)cc(Cl)c3cccnc23)cc(OC)c1OC	2.6µM	i	?	?	?	5.2µM
CC1CC(C)CN(C(=O)/C(=C\c2ccccc2)c2ccccc2)C1 (centres undefined)	16µM	?	i	i	i	13µM
CC1(C(=O)Nc2ccc(Cl)c(Cl)c2)CCN1C(=O)Cc1ccc(-c2ccccc2)cc1 (centres undefined)	15µM	i	nt	?	?	18µM
C/C(=N\NC(=S)Nc1cccc(C)c1)c1cccc(N)c1	0.92µM	i	?	i	i	0.92µM
Nc1cc(=O)[nH]c2c1CCC2	i	nt	nt	nt	nt	i
Cc1ccc(SCCC(=O)N(C)CC(=O)Nc2c(C)cccc2C)cc1	i	i	i	i	i	i
CC(=O)Nc1ccc(NC(=O)c2ccccc2CCc2ccccc2)cc1	i	i	i	i	i	i
Cc1ccccc1-c1noc(-c2ccc(N3CCC(C)CC3)c([N+](=O)[O-])c2)n1	i	nt	nt	nt	nt	i
COc1ccccc1CNC(=O)c1cccn1-c1nnc(N2CCCCC2)s1	i	nt	nt	nt	nt	i
O=C1c2sc3nc4c(c(=O)n3c2C(=O)N1c1ccccc1)CCC4	4.1µM	?	i	i	i	6.5µM
O=C(Nc1ccc(SC(F)F)cc1)c1ccc2c(=O)n3c(nc2c1)CCC3	?	i	?	3.3µM	i	?
COc1ccc2cc3c(N)c(C(=O)N4CCCC4)sc3nc2c1	?	-69	?	i	i[9.24 µM]	21µM
SMILES	DT40 TDP1 CPT	IL1B secr inh	ELG1 repair inh	HT1080-NT tox	HT1080 IDH1KD tx	DT40 TDP1 no CPT
Nc1c(-c2cccc([N+](=O)[O-])c2)nc2ccccn12	i	i	?	i	i	?
FC(F)(F)c1nc(NCc2cccnc2)c2ccccc2n1	?	i	i	i	i	23.1µM
Cc1ccc(NC(=O)C(=O)NCC(c2cccnc2)N2CCN(Cc3ccccc3)CC2)cc1 (centres undefined)	23µM	nt	nt	nt	nt	18µM
COc1cc(NC(=O)c2ccccc2)c(C)cc1NC(=O)CC(CC(=O)O)c1ccccc1 (centres undefined)	i	i	i	i	i	i
COCCNc1ncnc2ccc(-c3ccccc3C)cc12	10µM	nt	nt	nt	nt	21µM
O=C(O)c1ccc(Nc2nc(-c3cc4ccccc4oc3=O)cs2)cc1O	?	i	?	i	i	?
COc1ccccc1CNC(=O)C1CCN(S(=O)(=O)c2ccc3[nH]c(=O)ccc3c2)CC1	i	nt	nt	nt	nt	i
Cc1ccc(CN2CC(C(=O)Nc3cc(C)ccn3)CC2=O)cc1 (centres undefined)	i	i	?	i	i	i
Cc1cccc(NC(=O)c2ccc3oc(=O)c(S(=O)(=O)c4ccc(F)cc4)cc3c2)c1C	i	nt	nt	nt	nt	?
Cc1ccc(NC(=O)CCN2CCN(C/C=C/c3ccccc3)CC2)cc1	?	?	i	i	i	?
O=C(CCn1c(=O)c2sccc2n(Cc2cccc(F)c2)c1=O)NCc1ccc2c(c1)OCO2	i	nt	nt	nt	nt	i
CCSc1ncc(Cl)c(C(=O)Nc2ccccc2F)n1	i	i	i	i	i	i
Cc1ccccc1OCC(=O)N(Cc1ccc(N(C)C)cc1)C1CCS(=O)(=O)C1 (centres undefined)	i	i	i	i	i	i
Cc1ccc(-n2nnnc2-c2cccc(C)c2)cc1	i	i	i	i	i	i
O=C(NC1CC1)C1=NOC(CNc2ncc(C(F)(F)F)cc2Cl)C1 (centres undefined)	i	i	i	i	i	i
CC(C)(C)c1ccc(C(=O)NC2CCS(=O)(=O)C2)cc1 (centres undefined)	i	i	?	i	i	i
CC(C)C[C@H](CO)N(Cc1ccccc1)S(=O)(=O)N(Cc1ccccc1)[C@@H](CO)CC(C)C	16.4µM	-87.1	?	?	?	11.6µM!
CCOc1ccc(NS(=O)(=O)c2cc3c(cc2C)N(C)CCO3)cc1	21µM	i	i	i	i	21µM

Screening results as filed in PubChem.
